Targets include RELARELA (p65 homodimer) (Homo sapiens, UniProt Q04206 1-307); p50p50 homodimer (Homo sapiens, UniProt P19838 7-356); RELB subunit;p50 subunit (Homo sapiens;Homo sapiens, UniProt Q01201;P19838 120-401;7-356).
Common to all, as to experiment: protein binding microarray; high values mean tight binding
Common to all, as to settings: dsDNA, one strand shown

In another experiment the target is T1, p52p52 homodimer (Homo sapiens, UniProt Q00653 4-332).
T1 sequence: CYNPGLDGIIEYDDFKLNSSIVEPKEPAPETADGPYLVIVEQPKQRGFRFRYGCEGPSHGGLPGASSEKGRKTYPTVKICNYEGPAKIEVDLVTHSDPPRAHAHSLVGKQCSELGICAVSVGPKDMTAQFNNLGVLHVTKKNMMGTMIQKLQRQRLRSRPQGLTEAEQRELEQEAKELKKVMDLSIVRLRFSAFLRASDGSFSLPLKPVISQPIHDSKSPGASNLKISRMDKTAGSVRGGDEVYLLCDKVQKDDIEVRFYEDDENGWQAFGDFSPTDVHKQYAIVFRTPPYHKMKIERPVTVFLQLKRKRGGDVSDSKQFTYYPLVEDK

Experiment [1] has as its target RELA (p65) subunit of heterodimer;p50 subunit (Homo sapiens;Homo sapiens, UniProt Q04206;P19838 1-307;7-356).
In experiment [2] the target is RELA (p65) subunit of heterodimer;p52 subunit (Homo sapiens;Homo sapiens, UniProt Q04206;Q00653 1-307;4-332).
The next experiment has as its target T2, RELB subunit;p52 subunit (Homo sapiens;Homo sapiens, UniProt Q01201;Q00653 120-401;4-332).
T2 sequence 1: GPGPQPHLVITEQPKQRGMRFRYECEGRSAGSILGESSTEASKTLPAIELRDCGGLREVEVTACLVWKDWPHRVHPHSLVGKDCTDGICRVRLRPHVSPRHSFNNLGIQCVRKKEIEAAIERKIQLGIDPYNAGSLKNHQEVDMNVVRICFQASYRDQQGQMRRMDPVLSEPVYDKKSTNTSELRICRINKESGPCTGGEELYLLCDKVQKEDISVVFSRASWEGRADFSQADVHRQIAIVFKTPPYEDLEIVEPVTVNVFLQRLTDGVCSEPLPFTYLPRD
T2 sequence 2: T1 sequence

Experiment [3] addresses C-Rel subunit;p50 subunit (Homo sapiens;Homo sapiens, UniProt Q04864;P19838 1-285;7-356).
The target in experiment [4] is T3, C-Rel subunit;p52 subunit (Homo sapiens;Homo sapiens, UniProt Q04864;Q00653 1-285;4-332).
T3 sequence 1: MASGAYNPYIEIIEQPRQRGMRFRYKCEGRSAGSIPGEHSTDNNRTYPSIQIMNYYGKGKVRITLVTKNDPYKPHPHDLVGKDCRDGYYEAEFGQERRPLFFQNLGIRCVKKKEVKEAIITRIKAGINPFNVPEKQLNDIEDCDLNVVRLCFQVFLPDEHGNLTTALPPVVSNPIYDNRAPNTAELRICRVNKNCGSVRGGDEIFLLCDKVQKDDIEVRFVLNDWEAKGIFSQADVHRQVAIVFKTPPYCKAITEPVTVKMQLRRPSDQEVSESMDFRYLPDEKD
T3 sequence 2: T1 sequence

Binding signal data for 15 sequences are collected here from PMC3218832.

Chain of RELA (p65) subunit of heterodimer;p50 subunit (Q04206 1-307, chain 1 of 2): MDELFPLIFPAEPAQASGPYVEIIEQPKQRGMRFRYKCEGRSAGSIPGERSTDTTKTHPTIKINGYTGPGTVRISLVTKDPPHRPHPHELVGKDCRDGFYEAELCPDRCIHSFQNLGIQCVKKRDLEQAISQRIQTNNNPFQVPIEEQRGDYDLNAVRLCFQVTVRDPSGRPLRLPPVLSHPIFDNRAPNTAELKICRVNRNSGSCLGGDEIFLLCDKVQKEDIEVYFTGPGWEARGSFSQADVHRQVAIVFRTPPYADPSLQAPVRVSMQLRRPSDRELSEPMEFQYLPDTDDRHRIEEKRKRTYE
Chain of RELA (p65) subunit of heterodimer;p50 subunit (P19838 7-356, chain 2 of 2): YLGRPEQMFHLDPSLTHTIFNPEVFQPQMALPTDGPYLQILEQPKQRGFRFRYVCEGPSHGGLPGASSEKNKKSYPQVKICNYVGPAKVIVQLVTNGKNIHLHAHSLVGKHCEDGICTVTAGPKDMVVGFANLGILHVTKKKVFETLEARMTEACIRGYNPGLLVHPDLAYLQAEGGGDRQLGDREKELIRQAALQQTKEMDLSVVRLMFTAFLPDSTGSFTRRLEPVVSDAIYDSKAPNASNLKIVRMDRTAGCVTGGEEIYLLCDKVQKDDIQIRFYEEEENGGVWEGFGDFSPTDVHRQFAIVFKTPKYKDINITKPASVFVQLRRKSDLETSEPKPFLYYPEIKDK
Chain of RELARELA (p65 homodimer) (Q04206 1-307): as the sequence (Q04206 1-307, chain 1 of 2) above
Chain of p50p50 homodimer (P19838 7-356): as the sequence (P19838 7-356, chain 2 of 2) above

For the sequence GGGGGTGCCCC, the binding signal in the experiment with RELARELA (p65 homodimer) was determined as 1.45 z-score; with p50p50 homodimer, 0.814 z-score; with p52p52 homodimer, 3.15 z-score; in [1], 2.21 z-score; in experiment [2], 2.88 z-score; with RELB subunit;p50 subunit, 2.52 z-score. The binding signal came to 2.27 z-score in the experiment with RELB subunit;p52 subunit, 1.67 z-score in experiment [3] and 2.5 z-score in experiment [4].
For AGGATAATCCC, the binding signal with RELARELA (p65 homodimer) was 1.11 z-score; with p50p50 homodimer, -0.039 z-score; with p52p52 homodimer it was 0.47 z-score; in experiment [1], 0.562 z-score; in [2], 0.416 z-score; in the experiment with RELB subunit;p50 subunit, -0.113 z-score. Also, the binding signal with RELB subunit;p52 subunit turned out to be 0.0769 z-score; in experiment [3] it was 0.307 z-score; in experiment [4], 0.396 z-score.
For AGGAATATCCC, the binding signal was 1.97 z-score with RELARELA (p65 homodimer); 0.155 z-score in the experiment with p50p50 homodimer; 0.511 z-score with p52p52 homodimer; 0.866 z-score in experiment [1]; 0.83 z-score in experiment [2]; 0.0984 z-score with RELB subunit;p50 subunit. For the same sequence, the binding signal with RELB subunit;p52 subunit turned out to be 0.231 z-score; in experiment [3] it was 0.402 z-score; in experiment [4], 0.834 z-score.
On to GAATTCACCCC, for which the binding signal with RELARELA (p65 homodimer) came out at 0.545 z-score; with p50p50 homodimer, 0.437 z-score; with p52p52 homodimer, 0.192 z-score; in experiment [1], 0.892 z-score; in experiment [2], 0.806 z-score; in the experiment with RELB subunit;p50 subunit, 0.49 z-score. For the same sequence, the binding signal with RELB subunit;p52 subunit came out at 0.753 z-score; in [3], 0.643 z-score; in [4], 0.698 z-score.
As for CAGTAATTCCC, the binding signal with RELARELA (p65 homodimer) amounted to 2.18 z-score; in the experiment with p50p50 homodimer it was 0.948 z-score; with p52p52 homodimer, 0.804 z-score; in [1], 1.12 z-score; in experiment [2] it was 0.865 z-score; in the experiment with RELB subunit;p50 subunit, 0.722 z-score. For the same sequence, the values for the binding signal (with RELB subunit;p52 subunit; in experiment [3]; in [4]) were 0.71 z-score, 1.31 z-score and 1.05 z-score, respectively.
As for GGATAGACCCC, the binding signal was -0.296 z-score in the experiment with RELARELA (p65 homodimer); -0.324 z-score with p50p50 homodimer; -0.227 z-score with p52p52 homodimer; -0.111 z-score in [1]; -0.128 z-score in experiment [2]; -0.398 z-score in the experiment with RELB subunit;p50 subunit. Moreover, the binding signal with RELB subunit;p52 subunit is 0.071 z-score; in [3] it was -0.41 z-score; in experiment [4] it was -0.251 z-score.
On to CAAGACCTCCC, for which the binding signal was -0.906 z-score with RELARELA (p65 homodimer); -1.11 z-score with p50p50 homodimer; -0.577 z-score with p52p52 homodimer; -0.688 z-score in experiment [1]; -0.796 z-score in [2]; -0.585 z-score with RELB subunit;p50 subunit. Moreover, the binding signal in the experiment with RELB subunit;p52 subunit was -0.626 z-score; in experiment [3], -0.818 z-score; in [4], -0.713 z-score.
In the case of CGGTGCTTCCC, the binding signal is 0.809 z-score with RELARELA (p65 homodimer); 0.562 z-score with p50p50 homodimer; 2.72 z-score with p52p52 homodimer; 1.22 z-score in [1]; 1.98 z-score in [2]; 1.09 z-score with RELB subunit;p50 subunit. The binding signal in the experiment with RELB subunit;p52 subunit came to 2.06 z-score; in experiment [3], 0.924 z-score; in [4], 2.22 z-score.
With GGGGTCTCCCT, the binding signal with RELARELA (p65 homodimer) was 0.447 z-score; with p50p50 homodimer, 0.727 z-score; with p52p52 homodimer, 1.4 z-score; in experiment [1], 1.01 z-score; in [2], 1.15 z-score; with RELB subunit;p50 subunit, 0.85 z-score. Also, the figures for the binding signal (in the experiment with RELB subunit;p52 subunit; in experiment [3]; in [4]) were 1.05 z-score, 0.709 z-score and 1.16 z-score, respectively.
Regarding AAGGGCACCCC, the binding signal with RELARELA (p65 homodimer) was -0.322 z-score; with p50p50 homodimer, -0.576 z-score; with p52p52 homodimer it was -0.342 z-score; in [1], -0.454 z-score; in [2] it was -0.414 z-score; with RELB subunit;p50 subunit, -0.379 z-score. The binding signal in the experiment with RELB subunit;p52 subunit is -0.217 z-score; in experiment [3], -0.33 z-score; in experiment [4], -0.364 z-score.
GAGGGTTCCCT: the binding signal with RELARELA (p65 homodimer) is -0.44 z-score; in the experiment with p50p50 homodimer it was -0.133 z-score; in the experiment with p52p52 homodimer, -0.121 z-score; in [1] it was -0.238 z-score; in [2], -0.0267 z-score; in the experiment with RELB subunit;p50 subunit, -0.011 z-score. Further, the binding signal with RELB subunit;p52 subunit is 0.0453 z-score; in experiment [3], -0.173 z-score; in experiment [4], -0.0776 z-score.
On to AAGGAGCTCCC, for which the binding signal in the experiment with RELARELA (p65 homodimer) was -0.693 z-score; with p50p50 homodimer, -0.999 z-score; with p52p52 homodimer, -0.562 z-score; in [1] it was -0.64 z-score; in [2] it was -0.893 z-score; with RELB subunit;p50 subunit, -0.741 z-score. Moreover, the binding signal with RELB subunit;p52 subunit was -0.874 z-score; in experiment [3], -0.927 z-score; in [4] it was -0.843 z-score.
Take GGGAAGCTCCC: the binding signal in the experiment with RELARELA (p65 homodimer) was found to be 1.42 z-score; with p50p50 homodimer it was 0.219 z-score; with p52p52 homodimer, 1.52 z-score; in experiment [1], 1.07 z-score; in experiment [2] it was 1.16 z-score; with RELB subunit;p50 subunit, 0.839 z-score. Moreover, the binding signal is 0.35 z-score with RELB subunit;p52 subunit, 0.354 z-score in experiment [3] and 0.716 z-score in experiment [4].
On to GGAATGCCCCC, for which the binding signal with RELARELA (p65 homodimer) turned out to be 2.8 z-score; with p50p50 homodimer it was 1.02 z-score; with p52p52 homodimer it was 1.8 z-score; in experiment [1] it was 2.08 z-score; in [2], 2.18 z-score; in the experiment with RELB subunit;p50 subunit it was 1.13 z-score. For the same sequence, the binding signal with RELB subunit;p52 subunit came to 1.75 z-score; in experiment [3], 1.61 z-score; in experiment [4] it was 2.48 z-score.
Take CGGTATCCCCC: the binding signal came to 0.855 z-score in the experiment with RELARELA (p65 homodimer); 1.13 z-score in the experiment with p50p50 homodimer; 2.07 z-score with p52p52 homodimer; 1.69 z-score in experiment [1]; 1.56 z-score in [2]; 1.33 z-score in the experiment with RELB subunit;p50 subunit. The binding signal with RELB subunit;p52 subunit is 1.65 z-score; in [3] it was 1.23 z-score; in experiment [4], 1.71 z-score.
